# High-throughput results: PubChem BioAssay, National Center for Advancing Translational Sciences (NCATS)
# Hits are enriched below; roughly 7.5% of the tested compounds scored in any of these assays.
# FLuc counter: inhibits or activates purified firefly luciferase, miR-21 counter-screen; P08659; purified FLuc, Km substrates, luminescence inhibition; Potency, µM (highest dose often 57.5 µM), for inactives: at the top dose activity change, negative = inhibition, most hits filed as inhibitors; 360,000 tested, 6.9% active;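 also: plate controls were vehicle for no effect and reference inhibitor for full effect; nearly all actives have a fitted effect of over 55% in size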
# Target sequence (P08659 whole entry, looked up): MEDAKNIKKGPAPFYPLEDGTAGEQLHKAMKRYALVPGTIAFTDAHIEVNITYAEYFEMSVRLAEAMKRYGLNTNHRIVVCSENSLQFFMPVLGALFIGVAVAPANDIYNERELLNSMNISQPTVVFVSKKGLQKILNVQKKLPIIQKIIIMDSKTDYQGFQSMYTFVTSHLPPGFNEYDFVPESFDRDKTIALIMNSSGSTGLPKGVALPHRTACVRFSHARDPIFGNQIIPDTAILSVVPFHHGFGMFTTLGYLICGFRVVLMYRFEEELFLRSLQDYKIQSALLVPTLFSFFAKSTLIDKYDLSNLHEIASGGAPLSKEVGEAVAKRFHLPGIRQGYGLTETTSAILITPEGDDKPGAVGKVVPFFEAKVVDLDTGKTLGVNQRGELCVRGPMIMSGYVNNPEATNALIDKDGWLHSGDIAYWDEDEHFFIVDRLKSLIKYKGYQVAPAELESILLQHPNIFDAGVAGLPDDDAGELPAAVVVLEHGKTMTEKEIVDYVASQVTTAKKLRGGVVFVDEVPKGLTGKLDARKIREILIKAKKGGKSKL
#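 Biochemical qHTS of compounds, final roughly 60 µM downward over six points, against 10 nM purified firefly luciferase using Km concentrations of substrates (10 uM D-luciferin, 10 uM ATP) in Tris acetate pH 7.5 buffer; luminescence output.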
# KinaseGlo FLuc: blocks Kinase-Glo luciferase, a counter-screen artifact; Q27757; Kinase-Glo luciferase, ATP luminescence, 8 min; Potency, µM (series often up to 38.3 µM), for the others: at the highest dose activity change, negative = inhibition, most hits filed as inhibitors; 200,000 tested, 0.28% active; AID 1379; also: % is scaled to controls: 0 for no effect and ±100 for the full control effect; nearly all actives have a fitted effect of over 60% in size
#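 Substrate mix (final 50 mM imidazole pH 7.2, 50 mM KCl, 7 mM MgCl2, 10 uM ATP, 0.01% Tween 20, 0.05% BSA) plus pin-tool compound, then Kinase-Glo detection mix; 8 min ambient, luminescence read.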
# ELG1 genotox: induces genotoxicity in HEK293T cells with luciferase-tagged ELG1; HEK293T ELG1-luciferase reporter, luminescence, 16 h; AID 504466; 330,000 tested, 1.3% active; Potency, µM (highest dose often 46 µM), for the others: top-dose activity change, positive = activation, most hits filed as activators; also: % of control where 0% means no effect; nearly all actives have a fitted effect of over 60% in size
#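 HEK293T cells expressing luciferase-tagged ELG1 were exposed to compound or DMSO vehicle for 16 hr at 37 °C and 5% CO2. Luciferase activity was then measured with ONE-Glo after 30 min at room temperature.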
# Rab9 prom act: activates the Rab9 promoter. Huh7 Rab9 promoter-luciferase reporter, luminescence, 24 h. 320,000 tested, 2.8% active. Potency, µM (top dose mostly 9.22 µM), for the others: at the highest dose activation, negative = inhibition, most hits filed as activators. AID 485297; also: % of control where 0% means no effect; nearly all actives have a fitted effect of over 60% in size
#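 Rab9 promoter-driven luciferase in stably transfected Huh7 cells; 1500 cells/well rested 2 h, exposed to compound in DMSO for 24 h at 37 °C, 5% CO2. Luminescence read 10 min after adding luciferase reagent at ambient temperature.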
# SMN2 splice enh: SMN2 splice variant enhancement. HEK293 SMN2-luciferase splicing reporter, luminescence, 30-36 h. Potency, µM (top dose mostly 46.1 µM), for the others: at the highest dose activity change, positive = activation, actives largely listed as activators. 210,000 tested, 2.8% active; also: % of control where 0% means no effect; nearly all actives have a fitted effect of over 55% in size
#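 qHTS luciferase splicing reporter: luminescence rises when SMN2 exon 7 is included in transfected HEK293 cells. Compound exposure lasted 30-36 h at 37C, with 4.5 mM final sodium butyrate as control, followed by a ONE-Glo read.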
# NPC1 promoter act: activators of NPC1 promoter. Huh7 NPC1 promoter luciferase reporter, 24 h. Potency, µM (highest dose often 9.22 µM), for the others: at the top dose activation, most hits filed as activators. 320,000 tested, 2.4% active; also: % of control where 0% means no effect; nearly all actives have a fitted effect of over 60% in size
#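 Huh7 reporter cells (NPC1 promoter driving luciferase) are dosed with compound for 24 h at 37 °C, 5% CO2; luciferase detection reagent is then added and luminescence measured after 10 min at ambient temperature.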
# * = called active by the depositor; ? = inconclusive; . = no result given; [ ] = another dose, or the depositor's remark. Calls follow the shape of the dose curve; as a rule, active = well fitted curve in the direction sought with a large enough effect; inconclusive = small, poorly fitted or top-dose-only effect, or another doubt; inactive = no such curve, though single readings can be large; an effect the other way counts as inactive or inconclusive. Potency is read from the fitted curve at half-maximal effect.
SMILES,FLuc counter,KinaseGlo FLuc,ELG1 genotox,Rab9 prom act,SMN2 splice enh,NPC1 promoter act
Nc1nonc1-n1nnc(C(=O)N/N=C/c2cccnc2)c1-c1cccs1,?,.,-8%,-5%,.,-12%
CCOC(=O)Nc1ccc(C(=O)Oc2ccccc2)c(O)c1,15µM*,-9%,16%,?,8%,19%
CCCCSCCCNC(=O)c1cn(CC)c2ccc(S(=O)(=O)N(C)C3CCCCC3)cc2c1=O,-18%,.,.,.,-4%,.
CN(CC(=O)Nc1ccc(F)cc1)C(=O)COC(=O)c1cccc(N(C)C)c1,?,.,?,1.4µM*,.,2.2µM*
c1ccc(CSc2nc3ccccc3[nH]2)cc1,3.4µM*,.,?,0.79µM*,.,0.79µM*
COC(=O)c1ccccc1NC(=O)c1cc2sccc2n1C,?,20%,-1%,11%,-2%,-4%
CCCN(CCC)Cc1c(C(=O)N/N=C/C(C)=C\c2ccccc2)nnn1-c1nonc1N,-15%,.,-23%,0%,.,-6%
Cc1cccc(-c2nc(SCC(=O)Nc3ccc4c(c3)OCCO4)c(-c3ccccc3)[nH]2)c1,8.5µM*,.,.,.,-41%,.
Cc1ccc(COc2ccc(C)nc2[N+](=O)[O-])cc1,2.4µM*,.,3.7µM*,0.71µM*,.,0.79µM*
O=C(Cc1cccc2ccccc12)Nc1cccnc1,4%,-4%,9%,-4%,-16%,-3%
COc1ccc(OCC(=O)N/N=C(\C)c2ccc(-n3ccnc3)cc2)cc1,6µM*,-4%,0%,-3%,-19%,1%
COc1ccc(-c2cc(C(F)(F)F)nc(SCC(=O)NCCCN3CCOCC3)n2)cc1,4%,-1%,-1%,-10%,11%,-8%
O=C(NC1CCCCCC1)c1ccc(N2CCCC2=O)cc1,13µM*,-7%,9.2µM*,3.2µM*,13µM*,4µM*
Cc1c(Cl)cccc1NC(=O)c1ccco1,3%,.,7%,14%,.,-4%
COc1cccc(CN2CCN(Cc3cccc4c3OCO4)CC2CCO)c1 (stereo not given),2.4µM*,-5%,?,0.089µM*,.,0.4µM*
CC(=O)Nc1ccc(/C=C2\Sc3ccccc3C2=O)cc1,0.38µM*,.,?,13%,.,-6%
Cc1nc2ccc([N+](=O)[O-])cc2nc1C,6%,-3%,-2%,-1%,1%,-1%
Cc1cccc(Nc2nnc(SCC(=O)NCc3cccs3)s2)c1,11µM*,-3%,6%,11%,5%,7%
CC(C)COc1ccc(C(=O)Nc2onc3c2CCCC3)cc1,0.34µM*,.,.,.,19%,.
COc1cccc(Cn2ncc3c4sc(Br)cc4n(C)c3c2=O)c1,1%,.,.,-1%,.,-5%
CCc1noc(C)c1C(=O)N1CCN(S(=O)(=O)c2c(C)c(C)cc(C)c2C)CC1,-2%,.,-3%,0%,.,-2%
CCCCCCCC#Cc1ccccc1/C=N/S(=O)c1ccc(C)cc1 (stereo not given),?,0%,11%,2%,8%,-2%
COc1ccc(/C=C/CN2CCCC(CO)(Cc3cccc(Cl)c3)C2)cc1 (stereo not given),8%,1%,-10%,-1%,.,-1%
O=C(Nc1cccc(F)c1)c1ccc2ncsc2c1,13µM*,.,16%,3.5µM*,.,2.2µM*
O=C(/C=C/c1ccco1)Nc1ccccn1,6.7µM*,?,8.2µM*,?,8.9µM*,?
CC(C)NS(=O)(=O)c1ccc2nc(NC(=O)c3cncc(Br)c3)sc2c1,19µM*,.,.,.,.,.
CCOC(=O)Nc1ccc2c(c1)ncn2C1CCCCC1,-1%[2.3 µM],-5%,12%,22%,22%,3%
Cc1cc(S(=O)(=O)NCCCN2CCOCC2)c(Cl)cc1Cl,2%,.,4%,4%,.,2%
CC1(/[N+]([O-])=C/c2ccc(F)cc2)CCCCC1=O (stereo not given),0%,.,-1%,-2%,.,-1%
O=C(Cn1ncc2c(Cl)cccc21)NCc1cccc(F)c1,-2%,.,.,.,.,.
